Results on 39 molecules are retold here after PubChem BioAssay.

A number with no mark means an inactive call. No rule for the calls is given here.

Pantothenate synthetase (Mycobacterium tuberculosis (strain ATCC 25618 / H37Rv)), sequence (P9WIL5 whole entry, looked up): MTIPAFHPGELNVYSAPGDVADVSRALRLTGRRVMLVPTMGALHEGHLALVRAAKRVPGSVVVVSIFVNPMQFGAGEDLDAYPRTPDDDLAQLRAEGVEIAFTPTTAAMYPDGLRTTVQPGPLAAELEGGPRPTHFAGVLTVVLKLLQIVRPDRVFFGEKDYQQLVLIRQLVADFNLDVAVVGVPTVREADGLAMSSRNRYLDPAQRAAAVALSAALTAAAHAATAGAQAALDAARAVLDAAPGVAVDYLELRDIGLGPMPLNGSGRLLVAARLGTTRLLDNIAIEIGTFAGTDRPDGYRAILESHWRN

The assay concerns the target Pantothenate synthetase (Mycobacterium tuberculosis (strain ATCC 25618 / H37Rv)) (UniProt P9WIL5). Put plainly: Recombinant Mtb pantothenate synthetase (PanC) inhibitors, coupled enzyme, confirmatory (AID 375).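 Also: 0% = full reaction with vehicle and 100% = no enzyme background.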 To be noted: coupled enzyme assay; at 10 µM, active compounds read high.
For the molecule `COc1ccc(N(C(=O)c2ccco2)S(=O)(=O)c2cc(OC)ccc2OC)cc1`, the inhibition is 0%.

For `CCOC(=O)N1CCN(C(=O)COc2ccc(S(=O)(=O)NC(C)C)cc2)CC1`, the inhibition was 0%.

For the molecule `Cn1c(=O)c2c(nc(CN3CCc4ccccc4C3)n2Cc2cccc(Cl)c2)n(C)c1=O`, the inhibition is 0%.

For `CCOC(=O)Cc1csc(NC(=O)c2cccc(OC)c2)n1`, the inhibition is 0%.

`CCOc1ccccc1-c1nc(-c2ccc(C)nc2OC)no1`: the inhibition was 3%.

For the molecule `Cc1nnc(SCc2cccc(Oc3ccccc3)c2)n1N`, the inhibition is 0%.

Turning to `COc1cccc(C(=O)OCn2nnc3ccccc3c2=O)c1OC`, the inhibition was 0%.

For the molecule `Cn1c(Cc2csc(N)n2)nnc1SCC(=O)NC1CCCCC1`, the inhibition is 4%.

For `Cc1c(C(=O)N2CCOCC2)oc2ccc(S(=O)(=O)N3CCCC3)cc12`, the inhibition is 0%.

`N=c1c(C(=O)NCc2ccccc2)cc2c(=O)n3ccccc3nc2n1Cc1ccco1`: the inhibition was 0%.

For `CCOC(=O)c1c(N)c(C#N)nn1-c1ccccc1C(=O)OC`, the inhibition was 0%.

For the molecule `O=C(Nc1ccc(N2C(=O)C3C4C=CC(C4)C3C2=O)cc1)Nc1cccnc1` (centres undefined), the inhibition is 0%.

`NC(=O)c1cccc2c1C(=O)N(C1CCCCC1)C2`: the inhibition is 0%.

For `CCCCn1c(SCC(=O)NCc2ccccc2)nc2ccc(N3CCOCC3)cc2c1=O`, the inhibition was 0%.

`CCN(C(=O)Cc1c(C(=O)O)[nH]c2ccccc12)c1cc(OC)ccc1OC`: the inhibition is 0%.

Regarding `CC(C)(C)Nc1nc(NC(C)(C)C)nc(-n2ccnc2)n1`, the inhibition is 0%.

Consider `COc1cccc(OC)c1C(=O)N1CCN(S(=O)(=O)c2ccc(C)cc2)CC1`, for which the inhibition was 1%.

As for `Cc1ccc(C2=Nc3ccccc3NC(C)(c3ccc(C)o3)C2)o1` (centres undefined), the inhibition was 0%.

In the case of `CCOc1ccc(N(CC(=O)NC2CCCC(C)C2C)S(=O)(=O)c2c(C)noc2C)cc1` (centres undefined), the inhibition was 2%.

For `CCCCP(=O)(CCCC)c1ccccc1C(=O)O`, the inhibition is 3%.

Consider `Clc1ccccc1OCc1nn2c(-c3ccncc3)nnc2s1`, for which the inhibition was 0%.

As to `O=C(O)c1ccc(-n2nc(C(F)(F)F)c3c2-c2ccoc2CC3)cc1`, the inhibition is 0%.

`Cc1csc(SCC(=O)NC(=O)NCc2ccccc2)n1`: the inhibition was 9%.

Take `N#CCc1nc2c3c4c(sc3ncn2n1)CCCC4`: the inhibition is 7%.

In the case of `COC(=O)c1cccc(Oc2nc3c(c(=O)n(C)c(=O)n3C)n2C(C)C)c1`, the inhibition is 1%.

As for `Cc1ccc(-c2ccc(=O)n(CC(=O)NCCCN3CCCCC3C)n2)cc1` (centres undefined), the inhibition was 0%.

Regarding `NS(=O)(=O)c1ccc(NCc2c(F)cccc2Cl)cc1`, the inhibition is 2%.

As to `Cc1ccc2c(c1)CCCN2C(=O)C1CCCO1` (centres undefined), the inhibition is 5%.

Regarding `C(=N\c1c(-c2ccccc2)nc2n1CCS2)/c1ccccc1`, the inhibition is 4%.

On to `Cc1nc(=S)n(-c2ccccc2)[nH]1`, for which the inhibition is 0%.

With `Cc1nnc(NS(=O)(=O)c2ccc(N)cc2)s1`, the inhibition was 0%.

Consider `CCOCCCNC(=O)C1CCC(CNS(=O)(=O)c2cccc3nsnc23)CC1` (centres undefined), for which the inhibition is 1%.

With `Cc1nc(-c2coc3cc(OCC(=O)O)ccc3c2=O)cs1`, the inhibition was 0%.

`CC(=O)c1cccc(S(=O)(=O)N2CCC(n3nnc4cc(F)ccc43)CC2)c1`: the inhibition was 0%.

`CC1=C(C(=O)Nc2ccccc2)C(c2ccccn2)n2nc(CCCO)nc2N1` (centres undefined): the inhibition is 7%.

`O=C(C1CCN(S(=O)(=O)c2ccc(-n3cnnn3)cc2)CC1)N1CCN(c2ccccc2)CC1`: the inhibition was 11%.

On to `CSc1ccc(-c2cc(=O)c3ccccc3o2)cc1`, for which the inhibition was 5%.

Take `CN(C(=O)c1ccccn1)c1nnc(-c2ccncc2)s1`: the inhibition was 0%.

As for `CCn1cc(C(=O)O)c(=O)c2cc(F)c(N3CCNCC3)nc21`, the inhibition was 6%.

In general, inhibition refers to the change of the read-out against control, counted positive when it falls.
